This is an account of results in PubChem BioAssay (Tox21).

Where “and” joins values, the source holds several entries; their conditions need not be identical. Equal values may be shown once. Inconclusive results are not listed. Some structures have more than one record in an assay (separate samples or runs), and their calls can disagree. Calls of active or inactive are those of the source. Unless noted, the call rests on the fitted dose curve.

A short description of assay [1]: Nuclear factor erythroid 2-related factor 2/antioxidant responsive element (Nrf2/ARE) small molecule agonists: qHTS cell viability counter screen in human keratinocytes (AID 1919968; active means well fitted curve in the direction sought with a large enough effect in the repeat runs; an effect the other way counts as inactive or inconclusive; further: nearly all actives have a fitted effect of over 55% in size). An outline of the steps: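 Cytotoxicity was multiplexed with the Nrf2/ARE luciferase assay in the same wells. Stably transfected HaCaT keratinocytes were treated with test compounds for 23 h at 37 C. Cell viability was then measured by CellTiter-Fluor fluorescence.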

A short description of assay [2]: Nuclear factor erythroid 2-related factor 2/antioxidant responsive element (Nrf2/ARE) small molecule agonists: luciferase reporter gene qHTS assay in human keratinocytes (AID 1919969). Further: nearly all actives have a fitted effect of over 35% in size. Further: potency means the concentration at half of the fitted maximal effect.
For assay [3], the target named is Gonadotropin-releasing hormone receptor (Homo sapiens) (UniProt P30968). Put plainly: Human gonadotropin-releasing hormone receptor (GnRHR) small molecule agonists, calcium flux assay in GnRHR-HEK293 cells (AID 1920063). Further: nearly all actives have a fitted effect of over 35% in size. An outline of the steps:
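Agonist activity was measured as intracellular calcium flux in HEK293 cells engineered to stably express human GnRHR. After dye loading for 1 hour at 37 C, compounds in DMSO were added and fluorescence was followed for 3 minutes.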

Assay [4] deals with KiSS-1 receptor (Homo sapiens) (UniProt Q969F8). Put plainly: Human kisspeptin (KISS1R) small molecule agonists, calcium flux assay in KISS1R-HEK293 cells (AID 1920064; active means well fitted curve in the direction sought with a large enough effect in the repeat runs; an effect the other way counts as inactive or inconclusive). An outline of the steps:
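Agonist activity is monitored as intracellular calcium rise in engineered HEK293 cells carrying human KISS1R. Cells are dye-loaded for 1 h at 37 C before compound addition, and fluorescence is recorded for 3 min.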

Assay [5] is described as follows: G protein-coupled receptor (GPCR) small molecule agonists, calcium flux assay: HEK293 wild type cell line counter screen (AID 1920065). An outline of the steps: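 Seed cells, incubate 18 h (37 C, 5% CO2); add calcium dye, 1 h at 37 C; pin-transfer compounds, ATP control or DMSO; read fluorescence 480/540 nm each second for 3 min.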
Assay [6] in a line: p53 small molecule agonists, cell-based qHTS assay with human liver microsomes (AID 1963577).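 Further: p53 response element beta-lactamase reporter cells with liver microsomes plus NADPH.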 An outline of the steps: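 Reporter activation was measured by LiveBLAzer fluorescence intensity in p53RE-bla cells, which had been exposed to compounds for 16 h at 37 C alongside 0.5 mg/mL human liver microsomes and 0.5 mg/mL NADPH (final concentrations).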
A short description of assay [7]: p53 small molecule agonists, cell-based qHTS assay with rat liver microsomes (AID 1963578). An outline of the steps: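 Compound in DMSO added to p53RE-bla cells 5 h post-plating; rat microsomes/NADPH 0.5 mg/mL final; 16 h, 37 C; LiveBLAzer 2 h RT.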
A short description of assay [8]: p53 small molecule agonists, cell-based qHTS assay with human liver microsomes: qHTS cell viability counter screen (AID 1963579). Further: nearly all actives have a fitted effect of over 45% in size. The procedure, abridged: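 HLM-supplemented (0.5 mg/mL final) and NADPH-supplemented (0.5 mg/mL final) p53RE-bla cultures, 4,000 cells per well, were dosed with compounds in DMSO for 16 h at 37 C; luminescent ATP detection (CellTiter-Glo, 30 min, room temperature) quantified surviving cells.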

The nature of assay [9]: p53 small molecule agonists, cell-based qHTS assay with rat liver microsomes: qHTS cell viability counter screen (AID 1963580). Further: nearly all actives have a fitted effect of over 45% in size. An outline of the steps: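 Cytotoxicity counter screen: intracellular ATP measured by CellTiter-Glo luminescence in the same wells as the beta-lactamase reporter read, on HCT-116 p53RE-bla cells exposed 16 h at 37 C to compounds with rat liver microsomes and NADPH, each 0.5 mg/mL final.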

A short description of assay [10]: p53 small molecule agonists, cell-based qHTS assay: qHTS cell viability counter screen (AID 1963581). Further: nearly all actives have a fitted effect of over 45% in size. The procedure, abridged:
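Viability was counter-screened in parallel with the p53 agonist reporter by measuring intracellular ATP luminescence in the same HCT-116 p53RE-bla wells after 16 h compound treatment at 37 C.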

Assay [11] can be described thus: p53 small molecule agonists, cell-based qHTS assay (AID 1963582; active means well fitted activation curve with a large enough effect in the signal ratio in the repeat runs, not every such curve was filed as active; the % refers to the signal ratio). The procedure, abridged: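 Cells carrying a p53-responsive bla reporter are treated with test compounds for 16 h at 37 C; beta-lactamase activity is then detected with LiveBLAzer B/G FRET substrate after 2 h at room temperature.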
For assay [12], the target named is 5-hydroxytryptamine receptor 2A (Homo sapiens) (UniProt P28223). Put plainly: 5-hydroxytryptamine receptor 2A (HTR2A) small molecule antagonists, cell-based qHTS assay (AID 1963586). Further: nearly all actives have a fitted effect of over 45% in size. An outline of the steps:
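CHO cells stably expressing human HTR2A were plated for 18 h at 37 C, then loaded with calcium dye for 1 h. Compounds were preincubated 5 min at room temperature before DOI (4 nM solution) was added. Kinetic fluorescence was read for 3 min.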

For assay [13] the target is unchanged. Briefly: 5-hydroxytryptamine receptor 2A (HTR2A) small molecule agonists, cell-based qHTS assay (AID 1963587). Further: nearly all actives have a fitted effect of over 30% in size. The procedure, abridged: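 CHO cells stably expressing human HTR2A, plated 18 h, loaded with calcium dye 1 h at 37 C. Agonist mode: compounds added and intracellular calcium fluorescence recorded kinetically for 2 min at 1 sec intervals.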
Assay [14] has as its target Muscarinic acetylcholine receptor M1 (Homo sapiens) (UniProt P11229). Briefly: Cholinergic receptor muscarinic 1 (CHRM1) small molecule antagonists, cell-based qHTS assay (AID 1963588). Further: nearly all actives have a fitted effect of over 40% in size. Further: potency means the concentration at half of the fitted maximal effect. An outline of the steps:
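Compounds were tested at 15 concentrations in three independent runs. Dye-loaded CHRM1-CHO cells were exposed 5 min at room temperature before stimulation by acetylcholine added at 50nM. Intracellular calcium was read kinetically on FDSS for 3 min.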

Assay [15] is described as follows: cAMP Responsive Elements (CRE) small molecule agonists, cell-based qHTS assay (AID 1963590). An outline of the steps:
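Cells carrying a CRE-driven beta-lactamase reporter (HEK 293T) are seeded, incubated overnight (18 h), and treated with test compounds for 3 h at 37 C; reporter activity is then detected with a FRET substrate after 2 h at room temperature.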

Assay [16] can be described thus: cAMP Responsive Elements (CRE) small molecule antagonists, cell-based qHTS assay (AID 1963591; active means well fitted inhibition curve with a large enough effect in the signal ratio in the repeat runs, not every such curve was filed as active; the % refers to the signal ratio). The procedure, abridged: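 Cells (CRE-bla HEK 293T, DMEM with 10% dialyzed FBS and 25 mM HEPES) are seeded and incubated 18 h. Compounds are added with NKH477 agonist at 0.25 uM final for 3 h, then FRET substrate for 2 h.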
For assay [17], the target named is Beta-2 adrenergic receptor (Homo sapiens) (UniProt P07550). Briefly: Adrenergic beta2 receptor (ADRB2) small molecule antagonists, cell-based qHTS assay (AID 1963592). Further: series mostly up to about 92 µM; nearly all actives have a fitted effect of over 50% in size. An outline of the steps: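 Assay format: CHO-ADRB2 cells, 18-20hr seeding at 37C/5% CO2, then compound plus 1nM isoproterenol agonist mix for 0.5hr RT. Homogeneous time-resolved fluorescence cAMP detection after 1hr, expressed as 665/615 nm ratio.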

The target of assay [18] is D(2) dopamine receptor (Homo sapiens) (UniProt P14416). Briefly: Dopamine D2 receptor (DRD2) small molecule agonists, cell-based qHTS assay (AID 1963594). Further: nearly all actives have a fitted effect of over 35% in size. The procedure, abridged: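 HEK293 cells stably expressing human DRD2, pre-treated with PDE inhibitor Ro20-1724 (0.1 mM final) and compound 10 min at room temperature, then stimulated with NKH477 (200nM […]) for 30 min. cAMP read by HTRF (665/620 nm).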

The target is the same in assay [19]. Briefly: Dopamine D2 receptor (DRD2) small molecule antagonists, cell-based qHTS assay (AID 1963595; active means well fitted inhibition curve with a large enough effect in the signal ratio in the repeat runs, with a control signal flat; the % refers to the signal ratio). An outline of the steps:
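In this cell-based antagonist screen, compounds act for 10 min at room temperature before a 30 min challenge with 12 nM quinpirole and 200 nM NKH477. cAMP is quantified by HTRF competition in DRD2-HEK293 cells containing 0.1 mM Ro20-1724.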

For assay [20], the target named is Muscarinic acetylcholine receptor M1 (Homo sapiens) (UniProt P11229). Briefly: Cholinergic receptor muscarinic 1 (CHRM1) small molecule agonists, cell-based qHTS assay (AID 1963589). Further: nearly all actives have a fitted effect of over 35% in size. The procedure, abridged: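 Cells were plated and incubated 18 h at 37 C/5% CO2, loaded with calcium dye for 1 h at 37 C, then treated with compounds in DMSO. Fluorescence was recorded kinetically at 1 sec intervals.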
Sequence of Muscarinic acetylcholine receptor M1 (Homo sapiens) (P11229 whole entry, looked up): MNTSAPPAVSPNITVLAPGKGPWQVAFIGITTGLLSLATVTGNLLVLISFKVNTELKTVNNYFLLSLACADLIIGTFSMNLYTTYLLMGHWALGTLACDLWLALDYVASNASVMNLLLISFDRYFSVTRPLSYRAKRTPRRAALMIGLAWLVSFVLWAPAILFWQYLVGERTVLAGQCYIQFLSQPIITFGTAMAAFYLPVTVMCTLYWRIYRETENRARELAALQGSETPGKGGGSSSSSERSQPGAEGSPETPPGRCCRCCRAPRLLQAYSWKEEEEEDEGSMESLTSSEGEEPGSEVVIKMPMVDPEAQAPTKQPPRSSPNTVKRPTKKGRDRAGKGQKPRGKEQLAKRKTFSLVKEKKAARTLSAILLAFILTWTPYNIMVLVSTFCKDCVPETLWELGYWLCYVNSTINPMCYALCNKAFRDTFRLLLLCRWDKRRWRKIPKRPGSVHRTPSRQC

Sequence of Gonadotropin-releasing hormone receptor (Homo sapiens) (P30968 whole entry, looked up): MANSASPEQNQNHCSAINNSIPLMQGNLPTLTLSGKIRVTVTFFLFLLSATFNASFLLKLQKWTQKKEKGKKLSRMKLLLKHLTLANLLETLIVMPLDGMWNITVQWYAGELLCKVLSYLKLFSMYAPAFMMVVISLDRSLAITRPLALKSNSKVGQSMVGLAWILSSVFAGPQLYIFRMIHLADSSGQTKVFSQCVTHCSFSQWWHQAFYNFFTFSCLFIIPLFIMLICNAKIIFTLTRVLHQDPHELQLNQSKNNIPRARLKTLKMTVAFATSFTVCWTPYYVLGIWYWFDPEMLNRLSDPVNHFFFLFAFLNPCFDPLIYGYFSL
Sequence of KiSS-1 receptor (Homo sapiens) (Q969F8 whole entry, looked up): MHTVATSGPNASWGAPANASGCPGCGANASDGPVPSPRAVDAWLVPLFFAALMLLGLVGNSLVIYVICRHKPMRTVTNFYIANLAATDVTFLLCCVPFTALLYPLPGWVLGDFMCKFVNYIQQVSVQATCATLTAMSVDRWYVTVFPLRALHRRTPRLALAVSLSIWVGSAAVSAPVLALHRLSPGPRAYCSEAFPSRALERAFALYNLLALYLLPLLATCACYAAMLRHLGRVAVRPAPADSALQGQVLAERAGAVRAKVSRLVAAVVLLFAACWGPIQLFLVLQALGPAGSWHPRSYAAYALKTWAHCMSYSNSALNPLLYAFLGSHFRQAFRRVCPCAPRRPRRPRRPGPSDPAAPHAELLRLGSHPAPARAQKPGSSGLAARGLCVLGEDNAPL
Sequence of 5-hydroxytryptamine receptor 2A (Homo sapiens) (P28223 whole entry, looked up): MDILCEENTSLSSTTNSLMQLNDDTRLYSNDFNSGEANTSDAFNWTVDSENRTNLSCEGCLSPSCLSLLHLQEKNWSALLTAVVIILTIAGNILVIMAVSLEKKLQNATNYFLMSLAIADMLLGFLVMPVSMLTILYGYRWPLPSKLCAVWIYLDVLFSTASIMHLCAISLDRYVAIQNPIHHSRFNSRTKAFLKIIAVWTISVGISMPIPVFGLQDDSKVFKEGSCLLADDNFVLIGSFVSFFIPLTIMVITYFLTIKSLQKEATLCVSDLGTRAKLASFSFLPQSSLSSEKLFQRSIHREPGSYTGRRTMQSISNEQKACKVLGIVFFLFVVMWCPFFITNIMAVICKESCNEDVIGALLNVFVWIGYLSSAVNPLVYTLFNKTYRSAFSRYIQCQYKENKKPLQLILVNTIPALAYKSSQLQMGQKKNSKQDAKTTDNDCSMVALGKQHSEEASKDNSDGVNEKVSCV
Sequence of Beta-2 adrenergic receptor (Homo sapiens) (P07550 whole entry, looked up): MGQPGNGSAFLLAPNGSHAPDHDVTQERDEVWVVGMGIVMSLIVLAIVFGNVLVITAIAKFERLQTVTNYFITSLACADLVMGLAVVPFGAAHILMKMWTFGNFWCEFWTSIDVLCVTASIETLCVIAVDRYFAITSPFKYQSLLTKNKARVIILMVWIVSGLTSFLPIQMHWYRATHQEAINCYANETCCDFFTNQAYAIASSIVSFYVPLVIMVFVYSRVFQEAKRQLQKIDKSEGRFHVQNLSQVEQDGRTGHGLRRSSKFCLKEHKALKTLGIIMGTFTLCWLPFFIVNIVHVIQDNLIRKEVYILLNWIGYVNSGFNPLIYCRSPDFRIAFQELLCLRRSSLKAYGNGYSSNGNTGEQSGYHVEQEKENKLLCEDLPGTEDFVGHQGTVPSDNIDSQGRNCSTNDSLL
Sequence of D(2) dopamine receptor (Homo sapiens) (P14416 whole entry, looked up): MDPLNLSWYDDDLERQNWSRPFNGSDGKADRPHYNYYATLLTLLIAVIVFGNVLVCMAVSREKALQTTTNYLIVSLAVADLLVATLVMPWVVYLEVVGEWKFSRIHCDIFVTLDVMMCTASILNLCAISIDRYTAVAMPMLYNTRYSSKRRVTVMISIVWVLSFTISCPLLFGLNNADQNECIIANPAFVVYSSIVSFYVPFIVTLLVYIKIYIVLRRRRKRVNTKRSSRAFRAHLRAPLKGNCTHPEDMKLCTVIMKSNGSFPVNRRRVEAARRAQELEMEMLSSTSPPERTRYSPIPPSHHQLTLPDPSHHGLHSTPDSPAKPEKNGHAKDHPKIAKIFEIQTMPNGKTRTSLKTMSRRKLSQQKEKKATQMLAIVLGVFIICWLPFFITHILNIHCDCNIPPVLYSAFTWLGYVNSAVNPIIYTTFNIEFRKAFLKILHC

As to `CC1=C(C(=O)Nc2ccccc2)SCCO1`, the Potency entry in [1], in assay [3], in [4], in assay [5], in assay [6] and in assay [7] was “inactive” each time. The Potency result in assay [8], in [9], in [10], in assay [11], in assay [12] and in assay [13] was “inactive” in each case. Also, the Potency entry in assay [14], in [15], in assay [16], in assay [17], in [18] and in assay [19] was “inactive” in each case. Moreover, in assay [2], the Potency entry is “inactive and 61.1 µM (active)”.

For the compound `c1ccc(CN2CCNCC2)cc1`, the Potency entry in [1], in [2], in assay [3], in assay [4], in assay [5] and in [6] was “inactive” each time. Moreover, the Potency entry in assay [7], in assay [8], in [9], in assay [10], in assay [11] and in assay [12] was “inactive” throughout. For the same compound, the Potency entry in [13], in assay [15], in assay [16], in [18] and in assay [19] was “inactive” in each case.

For `Cc1ccc(N=C=O)cc1N=C=O`, the Potency entry in assay [1], in assay [3], in assay [4], in [5], in assay [6] and in assay [7] was “inactive” throughout. Besides, the Potency result in assay [8], in [9], in [10], in assay [11], in assay [12] and in assay [13] was “inactive” throughout. The Potency result in assay [20], in [15], in assay [16], in assay [17], in [18] and in assay [19] was “inactive” in each case. The Potency in assay [2] was 62.7 µM (active) and 48.6 µM (active).

Take `ClCCOCCCl`: the Potency entry in [1], in assay [2], in assay [3], in assay [4], in [5] and in [6] was “inactive” in each case. The Potency result in assay [7], in assay [8], in assay [9], in [10], in assay [11] and in [12] was “inactive” in each case. In addition, the Potency entry in [14], in [20], in [15], in assay [16], in assay [17] and in [19] was “inactive” throughout.

Regarding `CN(CCO)CCO`, the Potency entry in assay [1], in [2], in [3], in assay [4], in [5] and in assay [6] was “inactive” in each case. Also, the Potency result in [7], in assay [8], in assay [9], in assay [10], in assay [11] and in assay [12] was “inactive” throughout. Also, the Potency result in [14], in assay [20], in assay [15], in assay [16], in [17] and in [19] was “inactive” in each case.

Consider `Cl[C@H]1OCCO[C@@H]1Cl`, for which the Potency entry in assay [1], in assay [2], in assay [3], in assay [4], in [5] and in [6] was “inactive” each time. Besides, the Potency entry in assay [7], in [8], in [9], in assay [10], in assay [11] and in assay [12] was “inactive” throughout. The Potency entry in [14], in [20], in assay [15], in assay [16], in [17] and in assay [18] was “inactive” in each case. Further, in assay [19], the Potency entry is “inactive”.

In the case of `CC(C)=CC1C(C(=O)OCN2C(=O)C3=C(CCCC3)C2=O)C1(C)C` (configuration not stated), the Potency result in [1], in assay [3], in assay [4], in assay [5], in assay [6] and in assay [7] was “inactive” in each case. Further, the Potency result in assay [8], in assay [9], in assay [10], in assay [11], in [12] and in assay [13] was “inactive” in each case. Besides, the Potency result in assay [16], in [17], in assay [18] and in [19] was “inactive” in each case. Also, the Potency in assay [2] is 48.6 µM (active) and 26.6 µM (active); in [14], 8.18 µM (active).

`O=C(O)c1ccc(=O)[nH]c1`: the Potency entry in [1], in assay [2], in assay [3], in assay [4], in assay [5] and in [6] was “inactive” in each case. In addition, the Potency entry in assay [7], in assay [8], in [9], in assay [10], in assay [12] and in assay [13] was “inactive” each time. Moreover, the Potency entry in assay [14], in [20], in [15], in assay [16], in assay [17] and in assay [18] was “inactive” in each case. Moreover, the Potency entry in [19] is “inactive”.
